From PubChem BioAssay (Tox21) come the findings set out here.

Structures are written as SMILES. Inconclusive results are not listed. Where a call stands in place of a potency, no number is given. The source made the active and inactive calls. Calls come from the whole dose curve.

This assay can be described thus: cAMP Responsive Elements (CRE) small molecule agonists, cell-based qHTS assay (AID 1963590). The following applies: CRE-bla HEK293T, beta-lactamase FRET ratio, 3 h; series mostly up to 92.4 µM. The source says:
U.S. Tox21 Program National Center for Advancing Translational Sciences [NCATS] Division of Preclinical Innovation [DPI] U.S. Environmental Protection Agency [EPA] National Institutes of Environmental Health Sciences [NIEHS] National Toxicology Program [NTP] U.S. Food and Drug Administration [FDA] Tox21 Assay Overview: CREB (cyclic-AMP Responsive Element Binding Protein) is a cellular transcription factor. It binds to certain DNA sequences called cAMP Responsive Elements (CRE) and regulates the transcription of the genes. […] This cell line can be used to find agonists/antagonists of the cyclic AMP signaling pathway. The activation of the report gene under culture conditions can be detected by fluorescence intensity. This cell line has been used to screen the Tox21 10K compound library to identify agonists that induce oxidative stress.
Tox21 Assay Protocol Summary: CRE-bla Hek 293T cells were suspended in assay medium (DMEM containing 10% dialyzed FBS, 0.1 mM NEAA, 1 mM sodium pyruvate and 25 mM HEPES) and dispensed at 2,000 cells/5 uL /well into 1536-well black wall/clear bottom plates using a Multidrop Combi (ThermoFisher Scientific, Waltham, MA) dispenser. After the assay plates were incubated at 37 C/5% CO2 for 18 hrs, 23 nL of compounds dissolved in DMSO, positive controls or DMSO only was transferred to the assay plate by a pintool workstation (Kalypsys, San Diego, CA). After the plates were incubated at 37 C/5% CO2 for 3 hrs, 1 uL of LiveBLAzer B/G FRET substrate (Invitrogen, Carlsbad, CA) was added to each well using Bioraptr Flying Reagent Dispenser (FRD, Aurora Discovery, San Diego, CA). The plates were incubated at room temperature for 2 h.
`NC(=O)NO`: the Potency entry is “inactive”.

Take `O=c1cc[nH]c(=S)[nH]1`: the Potency entry is “inactive”.

As to `C=CCc1ccc(O)c(OC)c1`, the Potency result was “inactive”.

For `O=C(O)C1=NN(c2ccc(S(=O)(=O)O)cc2)C(=O)C1`, the Potency entry is “inactive”.

Consider `C=C[Si](OCCOC)(OCCOC)OCCOC`, for which the Potency entry was “inactive”.

For `O=C(O)c1cccnc1`, the Potency result is “inactive”.

In the case of `OC[C@@H](O)[C@@H](O)[C@H](O)[C@@H](O)CO`, the Potency entry is “inactive”.

Consider `CC(C)OB(OC(C)C)OC(C)C`, for which the Potency result was “inactive”.

As to `COC(=O)c1ccc(C)cc1`, the Potency entry was “inactive”.

Turning to `CC(C)CC(C)CC(O)CC(C)C` (stereo not given), the Potency entry was “inactive”.

As for `Brc1ccc(Br)c(Br)c1`, the Potency entry is “inactive”.

With `COc1ccc(O)cc1`, the Potency entry was “inactive”.

Take `O=C(/C=C/C=C/c1ccc2c(c1)OCO2)N1CCCCC1`: the Potency entry is “inactive”.

Consider `CC1=CC(=O)CC(C)(C)C1`, for which the Potency entry is “inactive”.

As for `Nc1ncn([C@@H]2O[C@H](CO)[C@@H](O)[C@H]2O)c(=O)n1`, the Potency result was “inactive”.

For the compound `CC(=O)c1nccs1`, the Potency result is “inactive”.

Take `Cc1ccnc2c1NC(=O)c1cccnc1N2C1CC1`: the Potency entry was “inactive”.

For the compound `CCCCCCCCCCCCOC(=O)c1cc(O)c(O)c(O)c1`, the Potency entry is “inactive”.

As for `N[C@@H](Cc1cc(I)c(Oc2cc(I)c(O)c(I)c2)c(I)c1)C(=O)O`, the Potency result was “inactive”.

With `CC1(C)O[C@@H]2C[C@H]3[C@@H]4CCC5=CC(=O)C=C[C@]5(C)[C@@]4(F)[C@@H](O)C[C@]3(C)[C@]2(C(=O)CO)O1`, the Potency result was “inactive”.

With `CC1=CC[C@H]2C[C@@H]1C2(C)C`, the Potency entry is “inactive”.

Regarding `CN(C)CCN(Cc1cccs1)c1ccccn1`, the Potency result is “inactive”.

Regarding `c1ccncc1`, the Potency entry was “inactive”.

For the compound `OC1C(O)C(O)C(O)C(O)C1O` (stereo not given), the Potency entry is “inactive”.

Take `CCCCC(=O)O`: the Potency entry is “inactive”.

As for `CC(C)(C)c1cccc(C(C)(C)C)c1O`, the Potency entry was “inactive”.

With `CCCCCCCCOc1ccc(C(=O)c2ccccc2)c(O)c1`, the Potency entry was “inactive”.

`Cc1ccc(C(C)C)cc1`: the Potency result was “inactive”.

On to `CC(C)(C)[C@@H](O)[C@@H](Cc1ccc(Cl)cc1)n1cncn1`, for which the Potency entry was “inactive”.

`Clc1ccc(Cl)c(Cl)c1Cl`: the Potency result is “inactive”.

For `Cc1ccc(N)c(S(=O)(=O)O)c1`, the Potency result was “inactive”.

As for `CN1CCC[C@H]1c1cccnc1`, the Potency result was “inactive”.

Regarding `CC1(C)[C@@H]2CC[C@@]1(C)C(=O)C2`, the Potency entry was “inactive”.

As for `O=C1CCc2ccccc2O1`, the Potency result is “inactive”.

As for `CCn1c2ccccc2c2cc(N)ccc21`, the Potency entry is “inactive”.

For `CCCCOCCO`, the Potency entry was “inactive”.

Consider `CC(C)=CCC/C(C)=C/CO`, for which the Potency entry was “inactive”.

In the case of `COc1ccc(NC(C)=O)cc1N`, the Potency entry was “inactive”.

Consider `CCCCCCCCCCCCCCCC(=O)OC(C)C`, for which the Potency entry was “inactive”.

For `Cc1ccc2c(c1)C(=O)OC2=O`, the Potency result is “inactive”.
